# Screening data from PubChem BioAssay.
# SMARCA2 activ: SMARCA2 (BRM) function activators, primary screen, cell-based, luminescence, high throughput; MG213 cells, MMTV-luciferase reporter, dexamethasone, overnight; activation, % at 9.1 µM; actives 1% (n = 370,000); AID 652017, 2013; in the data active means activation above about 7.8%;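 further: 0% = vehicle wells and 100% = reference activator wells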
# Jurkat NFkB inh: inhibitors of induced NF-kB luciferase reporter, primary screen, TCR NF-kB activation inhibitor project, cell-based, luminescence, uHTS | actives 0.53% (n = 330,000) | AID 435003, 2010 | Jurkat, PMA/ionomycin-induced NF-kB luciferase reporter | inhibition, % at 4 µM; in the data active means inhibition above about 50%
# 697 NFkB inh: inhibitors of PMA/ionomycin-induced NF-kB reporter, 697 cells, primary screen, B-cell NF-kB inhibitor project, cell-based, luminescence, uHTS | 697 B-cell NF-kB luciferase reporter, 16 h | inhibition, % at 4 µM | actives 0.33% (n = 330,000) | AID 435022, 2010; in the data active means inhibition above about 35%
# Gli-Sufu antag: Gli-Sufu pathway antagonists, primary screen, luciferase luminescence, Sufu-KO-LIGHT cells, uHTS. inhibition, % at 5 µM. Sufu-KO-LIGHT fibroblasts, Gli luciferase reporter luminescence. AID 588413, 2011. actives 0.74% (n = 340,000);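 active means inhibition above about 55%, limit read from the data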;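 further: 0% = DMSO-treated cells and 100% = wells with medium but no cells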
# esBAF inh: Bmi1 luciferase reporter increase in mESCs, primary screen, esBAF inhibitor project, mouse ES cells, Bmi1 luciferase knock-in, single point | actives 2% (n = 350,000) | reporter increase, % at 12.5 µM | 24 h; 100% = twice the neutral-well signal; in the data active means activation above about 40%;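 further: 0% = median of the plate's neutral control wells and 100% = double that signal; a rise in the Bmi1 reporter signal indicates esBAF inhibition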
# Numbers without * were called inactive; ? = inconclusive; . = not tested or not shown. The list is not random: actives were taken first. Their share in the collection is about 3.3%.
SMILES,SMARCA2 activ,Jurkat NFkB inh,697 NFkB inh,Gli-Sufu antag,esBAF inh
Cc1cc(C(=O)OCC(=O)NC2CC2)ccc1[N+](=O)[O-],-1,-5,2,-3,3
Cc1ccc(S(=O)(=O)N(C)C[C@H]2Oc3ccc(NC(=O)c4ccncc4)cc3CC(=O)N([C@@H](C)CO)C[C@@H]2C)cc1,.,.,.,.,-2
CCOc1ccc(-c2cc(CCCC(=O)Nc3cc(OC)ccc3OC)no2)cc1,-9,2,32,13,.
O=c1c2cc(-c3ccccc3)sc2ncn1-n1cccc1,0,-88,-83,-84,72*
O=c1c(-c2ccc3c(c2)OCCO3)coc2cc(OC3OC(CO)C(O)C(O)C3O)ccc12 (stereo not drawn),4,-91,-200,-107,-4
O=C(CCNc1ccccc1)c1ccc2c(c1)OCO2,-2,-100,-109,-112,92*
COc1ccc(NC(=O)c2sc3nc(C)cc(C)c3c2N)cc1,6,-54,-78,-69,?
COc1ccccc1OCc1csc(NC(=O)c2ccco2)n1,3,-35,-50,4,77*
Cc1ccc(C)c(S(=O)(=O)NCc2ccncc2)c1,-5,15,-44,20,3
COc1ccc(Cl)cc1NC(=O)c1cnc2sccn2c1=O,6,-64,-31,-19,3
C[C@H](O)C#Cc1cnc2c(c1)C(=O)N([C@H](C)CO)C[C@H](C)[C@@H](CN(C)C(=O)c1ccncc1)O2,.,.,.,.,8
Cc1nc2cc(NC(=O)c3ccc(S(=O)(=O)N(C)c4ccccc4)cc3)ccc2o1,-3,-4,-18,-25,83*
CCOC(=O)c1c(C)oc2c1c(C(c1cccnc1)N1CCOCC1)c(O)c1ccccc12 (stereo not drawn),8,-70,-52,-2,69*
CC(C)C(=O)NNc1nc2ccccc2s1,3,-31,-36,-43,92*
CCc1ccc(NC(=O)c2noc3c2CCc2ccccc2-3)cc1,1,-31,-17,-27,29
O=C(O)c1ccc(-n2ncc3c2/C(=C\c2cccc([N+](=O)[O-])c2)CC3)cc1,-2,.,.,-54,92*
O=C(Nc1ccc(NC(=O)c2ccco2)cc1)c1ccco1,2,-30,-14,-35,46*
COc1ccccc1NC(=O)N1C[C@@H](O)COC[C@@H]2O[C@@H](CC(=O)NCCc3ccccc3)CC[C@H]21,.,.,.,.,-2
Cc1ccc(OCCCSc2ncccn2)cc1C,4,-57,-54,-80,70*
COc1cccc(C#Cc2ccc3c(c2)O[C@@H](CN(C)C)[C@H](C)CN([C@H](C)CO)S3(=O)=O)c1,.,.,.,.,-5
CCN1C(=O)/C(=C/N(C)c2ccccc2)OC1=S,3,-36,-32,-21,39
COc1cc2c(cc1OC)CN(c1ccc(C(F)(F)F)cn1)CC2,-2,-2,-10,-19,41*
Cc1cc(NC(=O)c2ccc3c(c2)OCCO3)ccc1NC(=O)c1cc2ccccc2o1,-1,-16,-5,6,-2
Cc1noc(C)c1NC(=O)N(C)C[C@H]1Oc2c(NC(=O)c3cnccn3)cccc2C(=O)N([C@H](C)CO)C[C@@H]1C,.,.,.,.,2
CC(=O)N1CCN(C(C)=O)c2ccccc21,-1,.,.,-2,4
SMILES,SMARCA2 activ,Jurkat NFkB inh,697 NFkB inh,Gli-Sufu antag,esBAF inh
O=C(c1cc2cc(Br)ccc2o1)N1CCCCC1,4,-77,-59,-94,49*
CCOC(=O)c1sc(=NC(=O)c2cccc(OC)c2)n(C)c1C,4,-106,-153,-70,?
Cc1ccc(C(=O)N/C(=C\c2ccco2)C(=O)NCC2CCCO2)cc1C (stereo not drawn),0,4,-40,6,10
Clc1ccc(-c2nnc(CCc3ccccc3)o2)c(Cl)c1,6,-86,-116,-97,60*
CCN1[C@H](C(=O)NCC2CC2)[C@@H](CO)[C@@H]2Cn3c(ccc(-c4ccccc4OC)c3=O)[C@@H]21,.,.,.,.,4
CC(=O)Oc1ccc2c(c1)OC(c1ccccc1)CC21CC(C)(C)NC(=S)N1 (stereo not drawn),-1,-8,-20,9,-12
CN(C)/C=C/C(=O)c1cnc(-c2ccccc2)s1,-1,-62,-98,-49,56*
COCC#Cc1cnc2c(c1)C(=O)N([C@@H](C)CO)C[C@H](C)[C@H](CN(C)C(=O)c1ccc(F)cc1)O2,.,.,.,.,-1
CN1C(=O)c2cc(NS(=O)(=O)c3ccc(F)cc3)ccc2OC[C@H]2O[C@H](CC(=O)O)CC[C@H]21,.,.,.,.,-4
Cc1cccc2nc(-c3cccc(NC(=O)Cc4ccccc4)c3)cn12,13*,8,5,-2,.
NC(=S)c1ccc(OCCCc2ccccc2)cc1,6,.,.,.,71*
O=C(Cc1ccc(Br)cc1)N1CCc2ccccc2C1,5,-34,-49,-32,53*
Cc1ccccc1-c1nc(Cc2ccccc2)no1,4,-84,-103,-79,60*
CN1C(=O)c2cc(NC(=O)c3ccc(F)c(F)c3)ccc2OC[C@H]2O[C@H](CC(=O)O)CC[C@H]21,.,.,.,.,-2
CCSc1ccc(NC(=O)c2cccnc2)cc1,-3,-17,-42,2,37
CCNC(=S)Nc1cc2oc3ccccc3c2cc1OC,-1,-17,-21,-18,45*
O=C(CN1CCN(C(=O)c2ccc(-c3nc4ccccc4s3)o2)CC1)Nc1ccc(F)cc1,0,-11,-3,-11,59*
CC(=O)Nc1ccc2nc(C3CC3)n(Cc3ccc(Cl)cc3)c(=O)c2c1,3,-67,-83,-84,75*
COc1ccc(/C=C/C(=O)Oc2ccc(/C=N/NC(=O)c3ccccc3)cc2)cc1OC,-2,-5,-21,-26,47*
CN(C)c1ccc(C=c2c3cc(O)ccc3n3c2cc(-c2ccccc2)[n+]3C)cc1,-8,.,.,72*,.
CCCNC(=O)N[C@@H]1CC[C@H](CC(=O)N2CCN(C)CC2)O[C@@H]1CO,.,.,.,.,3
CN(C)C(=O)c1cccc(-c2ccc3c(c2)[C@H]2[C@H](CCN2C(=O)C2CC2)[C@@H](CO)N3)c1,.,.,.,.,-6
Cc1nc(-c2noc(-c3ccccc3Cl)n2)c(C(F)(F)F)o1,1,-37,-55,-32,47*
O=C(COc1ccccc1)NNc1nc2c(F)cc(F)cc2s1,-1,1,5,-19,.
COc1ccc(S(=O)(=O)Nc2ccc3c(c2)C(=O)N(C)C[C@@H](OC)[C@@H](C)CN[C@H](C)CO3)cc1,.,.,.,.,-4
COc1cccc(NC(=O)N2CCc3nc(Nc4ccc(C(C)C)cc4)ncc3C2)c1,2,.,.,.,70*
C[C@@H]1CN([C@H](C)CO)C(=O)c2cc(NC(=O)Nc3ccc(F)cc3)ccc2O[C@H]1CN(C)C(=O)Nc1ccc2c(c1)OCO2,.,.,.,.,21
CO[C@@H]1CN(C)C(=O)c2cc(NC(C)=O)ccc2OC[C@@H](C)N(Cc2ccc(F)cc2)C[C@H]1C,.,.,.,.,-5
COc1ccc(NC(=O)c2cccs2)c([N+](=O)[O-])c1,4,-50,-49,1,86*
